Experimental findings from PubChem BioAssay (NCI) are described below.

Compounds without any hit were thinned out: in the full panel of roughly 83,000, 20% have a hit.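 Results are percent growth after 48 hours of single-concentration exposure. 100 means growth as in untreated cells, lower positive values show inhibition; negative values down to -100 show cell death.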 A number with no mark means an inactive call. Active and inactive are the calls of the source. Rule for the calls: active = growth percent below 10; inactive = the rest.

What all share (assay): NCI-60 one-dose screen, 48 h (100 = growth as untreated, 0 = no growth, -100 = all killed)
What all share (details): 10 µM unless noted

The subject of assay [1] is SR leukemia.
The subject of assay [2] is RPMI-8226 leukemia.
The subject of assay [3] is OVCAR-8 ovarian.
The test system of assay [4] is OVCAR-5 ovarian.
The subject of assay [5] is OVCAR-4 ovarian.
For assay [6], the system named is SK-OV-3 ovarian.
Assay [7] deals with IGROV1 ovarian.
The subject of assay [8] is HS 578T breast.
The test system of assay [9] is NCI/ADR-RES ovarian.

Regarding `O=C1Nc2ccccc2/C1=N\c1nnc(-c2ccccc2)o1`, the growth is 105% in [1]; 101% in [2]; 102% in [3]; 106% in assay [4]; 98.7% in assay [5]; 82.5% in assay [6]. Besides, the growth is 72.1% in [7], 90.1% in assay [8] and 95.6% in [9].

Consider `CC/C(=C(/c1ccc(Cl)cc1)c1ccc(OCCN)cc1)c1ccccc1`, for which the growth was 0.24% (active) in assay [1]; 89.8% in [2]; 100% in [3]; 119% in assay [4]; 99.3% in assay [5]; 119% in assay [6]. The growth was 96.8% in [7], 90.3% in [8] and 99.9% in [9].

Regarding `O=C1/C(=C/c2cc(F)cc(F)c2)Cc2cc3c(cc21)OCO3`, the growth in assay [1] was 18.4%; in assay [2], 52.3%; in assay [3], 42.5%; in assay [4], 65.3%; in assay [5], 61.9%; in assay [6] it was 35.6%. Also, the growth in assay [7] was 36.9%; in assay [8], 46.9%; in assay [9], 19.4%.

For the molecule `CN1CCN(Cc2ccc(NC(=O)c3cncc(C#Cc4cnc5ccc(N6CCOCC6)nn45)c3)cc2C(F)(F)F)CC1`, the growth was -28.4% (active) in assay [1]; -23.9% (active) in [2]; -37.6% (active) in [3]; -20.4% (active) in [4]; -19.7% (active) in assay [5]; -31.9% (active) in assay [6]. Moreover, the growth in [7] is -32.8% (active); in [8] it was -27.8% (active); in [9] it was -15.8% (active).

`Nc1ccc(Nc2ncnc3sc4c(c23)CCN(Cc2ccccc2)C4)cc1`: the growth is 82.9% in [1]; 94.3% in [2]; 99.3% in assay [3]; 107% in assay [4]; 96.8% in [5]; 113% in assay [6]. In addition, the values for the growth in assay [7], in [8] and in assay [9] were 101%, 98.2% and 101%, respectively.

For the molecule `CS(=O)(=O)c1ccc(/C(=N/N=C(N)N)c2ccc(Cl)cc2)cc1`, the growth in assay [1] is 35.1%; in assay [2], 101%; in assay [3], 103%; in assay [4], 99.7%; in assay [5] it was 98.4%; in assay [6] it was 87.2%. The growth in assay [7] is 85.6%; in assay [8] it was 91.8%; in assay [9], 102%.

Take `CCOP(=O)(OCC)OC[C@]12CCC(C)(C)C[C@H]1C1=CC[C@@H]3[C@@]4(C)CC[C@H](OP(=O)(OCC)OCC)C(C)(C)[C@@H]4CC[C@@]3(C)[C@]1(C)CC2`: the growth in [1] was 35%; in assay [2] it was 5.23% (active); in assay [3], 60.4%; in assay [4] it was 75.2%; in assay [5], 65.9%; in [6], 73.2%. The growth is 68.1% in assay [7], 83.2% in assay [8] and 65.8% in [9].

Take `CN1CCN(Cc2ccc(NC(=O)c3cncc(C#Cc4cnc5ccc(N)nn45)c3)cc2C(F)(F)F)CC1`: the growth in [1] was 5.19% (active); in assay [2] it was 24.7%; in [3], 16.5%; in assay [4], 32%; in assay [5], 46.1%; in assay [6] it was 45.3%. Besides, the growth is -4.68% (active) in assay [7], 20.6% in assay [8] and 89.8% in [9].

Regarding `O=S(=O)(Oc1ccc(-c2cn3ccoc3n2)cc1)c1cccc(C(F)(F)F)c1`, the growth in assay [1] was 100%; in assay [2] it was 94.4%; in [3] it was 101%; in assay [4], 103%; in assay [5] it was 102%; in assay [6], 117%. Also, the growth in assay [7] was 106%; in assay [8] it was 98.6%; in [9], 106%.

Turning to `COc1ccccc1N1CCN(C2=C(Cl)C(=O)c3ncccc3C2=O)CC1`, the growth in assay [1] was 12.4%; in assay [2] it was 79.4%; in [3], 90.5%; in assay [4], 114%; in [5] it was 85.7%; in [6], 90.5%. In addition, the growth in assay [7] is 86.3%; in assay [8], 87.2%; in assay [9] it was 81.7%.

For the molecule `O=S(=O)(Oc1ccc(-c2cn3ccsc3n2)cc1)c1cccc(C(F)(F)F)c1`, the growth in assay [1] is 95.2%; in assay [2], 97.5%; in assay [3], 101%; in assay [4] it was 107%; in [5] it was 96.5%; in assay [6], 108%. The growth was 107% in [7], 102% in assay [8] and 108% in [9].

Take `CN1CCN(Cc2ccc(NC(=O)c3cncc(C#Cc4cnc5ccc(OC6CCOCC6)nn45)c3)cc2C(F)(F)F)CC1`: the growth in assay [1] was -16.2% (active); in assay [2], -20.9% (active); in assay [3], -58.8% (active); in assay [4], -55.4% (active); in [5], -53.7% (active); in assay [6], -73.7% (active). For the same molecule, the growth is -43.3% (active) in assay [7], -38.1% (active) in [8] and -37.7% (active) in assay [9].

`NC(=S)n1c(=O)n(-c2cccc(C(F)(F)F)c2)c(=O)c2cc(-c3ccc(F)cc3F)ccc21`: the growth in [1] was 5.69% (active); in [2] it was -20.8% (active); in assay [3], 10.9%; in assay [4], 9.62% (active); in assay [5] it was 29.9%; in assay [6], -2.63% (active). Moreover, the growth is 21.2% in assay [7], -2.09% (active) in assay [8] and 4.95% (active) in assay [9].

Take `Cc1cccc(N2CCN(C3=C(Cl)C(=O)c4ncccc4C3=O)CC2)c1`: the growth in [1] is 3.39% (active); in [2], 46.8%; in [3] it was 80.6%; in assay [4] it was 111%; in [5], 67%; in assay [6] it was 92.9%. Moreover, the growth was 73.1% in [7], 70.6% in [8] and 78.7% in [9].

As to `Cc1c(C(=O)/C=C/c2ccc(Cl)cc2)nnn1-c1ccc2oc(=O)ccc2c1`, the growth in assay [1] is 91%; in assay [2], 54.2%; in assay [3], 99.4%; in assay [4] it was 97.9%; in [5], 105%; in [6] it was 106%. The growth is 102% in [7], 109% in assay [8] and 88.4% in [9].

Take `CS(=O)(=O)c1nccc(-c2c(-c3cccc(OCc4ccc(Cl)c(C(F)(F)F)c4)c3)nc3sccn23)n1`: the growth in assay [1] was 9.33% (active); in assay [2], -16.8% (active); in assay [3], 99.3%; in assay [4], 101%; in [5], 71.9%; in [6], 104%. Moreover, the growth in assay [7] is 34.1%; in assay [8], 41.1%; in assay [9], 98.2%.

For `O=C(CCCCCC/C=C\c1csc(Br)n1)NO`, the growth is 50.6% in assay [1]; 53.9% in assay [2]; 76% in [3]; 80.1% in assay [4]; 87.5% in assay [5]; 95.1% in assay [6]. In addition, the growth in assay [7] is 81.9%; in assay [8] it was 87.1%; in assay [9], 64.6%.

Take `C#C[C@]1(O)CC[C@H]2[C@@H]3CC=C4c5sc(N6CCN(C)CC6)nc5CC[C@]4(C)[C@H]3CC[C@@]21C`: the growth in assay [1] was 4.08% (active); in assay [2] it was -13.3% (active); in assay [3], 74.2%; in [4], 69.5%; in assay [5], 75.6%; in [6] it was 54%. Besides, the figures for the growth in assay [7], in [8] and in assay [9] were 63.2%, 59.8% and 36.8%, respectively.

Turning to `Cc1ccc(-c2nc(SCC(=O)c3ccccc3)nc(Nc3ccc(S(N)(=O)=O)cc3)c2C#N)cc1`, the growth in [1] was 56.9%; in assay [2] it was 65.4%; in assay [3] it was 34.6%; in assay [4] it was 97.3%; in [5], 24.3%; in [6], 107%. The growth is 86.3% in assay [7], -0.186% (active) in assay [8] and 81.7% in assay [9].

With `CCN(CC)c1ccc(/C=N/NC(=O)c2ccc(S(N)(=O)=O)cc2)cc1`, the growth in [1] is 14.1%; in [2], 34.3%; in assay [3], 14.6%; in assay [4] it was 46.7%; in assay [5] it was 30.4%; in assay [6], 35.5%. Besides, the growth was 19.9% in [7], 64.1% in assay [8] and 53.8% in assay [9].

`CCCCc1nc2c(N)nc3ccccc3c2n1Cc1cccc(CN)c1`: the growth in assay [1] is 2.23% (active); in assay [2], 42.5%; in [3], 63.9%; in assay [4], 109%; in [5], 53.6%; in assay [6], 91.2%. Besides, the figures for the growth in assay [7], in [8] and in assay [9] were 62.8%, 67.2% and 93.5%, respectively.

On to `CN1CCN(c2ccc(Nc3nc(NCCNS(=O)(=O)c4ccccc4)c4sccc4n3)cc2)CC1`, for which the growth in assay [1] was 117%; in assay [2] it was 102%; in assay [3], 106%; in [4], 102%; in assay [5], 92.5%; in assay [6], 107%. Also, the growth is 95.9% in assay [7], 88.1% in assay [8] and 101% in assay [9].

Consider `O=S1SC(c2ccccc2)=NN1c1cc(F)cc(F)c1` (stereo unspecified), for which the growth is 19.3% in assay [1]; 11.5% in assay [2]; 35.5% in assay [3]; 93.8% in assay [4]; 49.3% in assay [5]; 24.8% in assay [6]. In addition, the values for the growth in assay [7], in [8] and in [9] were 53.8%, 61.9% and 53.4%, respectively.

Consider `COc1ccc(-c2c3c(cn2Cc2cccc(OC)c2)-c2oncc2CCC3)cc1`, for which the growth in assay [1] is 89.2%; in [2], 93.6%; in assay [3], 98.5%; in assay [4], 108%; in [5], 100%; in [6] it was 98.3%. The growth is 94.3% in [7], 101% in assay [8] and 97% in assay [9].

`CC1(C)CC[C@]23CC[C@]4(C)[C@H](CC[C@@H]5[C@@]6(C)CC[C@H](NCO)C(C)(C)[C@@H]6CC[C@]54C)[C@H]2[C@H]1OC3`: the growth is 3.69% (active) in assay [1]; 19.3% in assay [2]; 96.1% in [3]; 60.4% in assay [4]; 76.9% in assay [5]; 105% in [6]. Moreover, the growth in [7] is 64.8%; in assay [8], 90.7%; in assay [9] it was 82.6%.

Regarding `CNC(=O)c1cc(N2CCc3cc(NC(=O)Nc4ccc(N5CCOCC5)c(C(F)(F)F)c4)ccc32)ccn1`, the growth is 14.4% in [1]; 16% in assay [2]; 23.5% in assay [3]; 57.4% in assay [4]; 41.4% in assay [5]; 80% in assay [6]. In addition, the results for the growth in assay [7], in [8] and in assay [9] were 37.3%, -0.517% (active) and 16.8%, respectively.

For `COc1cc(C(=O)c2cc(C(C)=O)c3cccc(C)n23)cc(OC)c1OC`, the growth is 17% in assay [1]; 51.2% in [2]; 50.8% in assay [3]; 65.8% in assay [4]; 74.1% in [5]; 46.6% in [6]. Also, the growth was 43.9% in assay [7], 44.2% in [8] and 22.1% in [9].

In the case of `O=C(/C=C/c1cc(Cl)ccc1Cl)Nc1ncc(Cc2ccc(Cl)cc2)s1`, the growth is 14% in assay [1]; 16.2% in [2]; 1.15% (active) in [3]; 23.9% in [4]; 30.4% in [5]; 35.6% in assay [6]. In addition, the growth was 5.94% (active) in assay [7], 6.99% (active) in [8] and -5.33% (active) in [9].

With `CC1=Cc2ccccc2OC12C=Cc1ccccc1O2` (stereo unspecified), the growth in [1] is 103%; in assay [2] it was 104%; in assay [3], 103%; in assay [4] it was 102%; in [5] it was 105%; in assay [6] it was 102%. Also, the growth in [7] was 69.1%; in assay [8] it was 106%; in assay [9], 98.6%.
